In PubChem BioAssay (NCATS) one finds Potency and outcome data, which are given here for 31 compounds.

Calls of active or inactive are those of the source. Entries that show only a call come without a potency. Unless noted, calls come from the whole dose curve; as a rule, active = well fitted curve in the direction sought with a large enough effect; inconclusive = small, poorly fitted or top-dose-only effect, or another doubt; inactive = no such curve, though single readings can be large; an effect the other way counts as inactive or inconclusive.

Pyruvate kinase PKM (Homo sapiens), sequence (P14618 whole entry, looked up): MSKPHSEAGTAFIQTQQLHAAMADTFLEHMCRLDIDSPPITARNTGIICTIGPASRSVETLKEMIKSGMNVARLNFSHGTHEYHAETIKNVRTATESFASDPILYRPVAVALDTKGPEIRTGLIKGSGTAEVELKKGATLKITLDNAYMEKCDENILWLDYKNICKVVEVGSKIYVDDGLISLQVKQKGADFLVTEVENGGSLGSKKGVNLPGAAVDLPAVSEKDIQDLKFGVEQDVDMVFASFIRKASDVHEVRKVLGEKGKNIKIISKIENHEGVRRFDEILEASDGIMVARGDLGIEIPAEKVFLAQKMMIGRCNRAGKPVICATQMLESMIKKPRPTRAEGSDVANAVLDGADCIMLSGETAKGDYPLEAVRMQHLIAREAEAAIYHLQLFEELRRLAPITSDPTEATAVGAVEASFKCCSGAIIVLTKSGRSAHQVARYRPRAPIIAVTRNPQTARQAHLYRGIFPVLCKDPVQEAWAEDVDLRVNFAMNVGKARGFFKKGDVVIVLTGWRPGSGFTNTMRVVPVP

Test system in one experiment: not listed separately
The experiment in a line: Confirmation and Secondary Assay for Modulators of Hemoglobin Beta Chain Splicing at IVS2 705 locus (AID 930).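 Note: GFP fluorescence per well restored by corrected splicing of the IVS2-705 intron in EGFP.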 Note: potency is the fitted concentration of half-maximal effect. As to conditions: HeLa EGFP-705 splicing reporter, GFP fluorescence, 48 h; series mostly up to 46.1 µM. The method in brief:
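Per-well GFP, captured at 1 x 8 µm resolution with 488 nm excitation, served as the read-out for HeLa EGFP-705 cells incubated 2 days with test compound versus DMSO.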
With `COc1ccc(C(=O)CC(=O)c2ccc(C(C)(C)C)cc2)cc1`, the Potency result is “inactive”.
As to `CCn1cc(C(=O)O)c(=O)c2cc(F)c(N3CCNCC3)cc21`, the Potency result was “inactive”.
Still for that read-out and setting: next, `COc1ccccc1OCC(O)COC(N)=O` (stereo unspecified): “inactive”.
For `Cn1c(=O)c2c(ncn2CC(O)CO)n(C)c1=O` (stereo unspecified), the Potency entry was “inactive”.
Same read-out and setting: with `COc1cnc(NS(=O)(=O)c2ccc(N)cc2)nc1` the entry was “inactive”; with `Nc1nc(N)c2nc(CNc3ccc(C(=O)NC(CCC(=O)O)C(=O)O)cc3)cnc2n1` (stereo unspecified), “inactive”; with `NS(=O)(=O)c1cc2c(cc1Cl)NC(C(Cl)Cl)NS2(=O)=O` (stereo unspecified), “inactive”.
Still for that read-out and setting: next, `NCCCC(O)(P(=O)(O)O)P(=O)(O)O`: “inactive”; `CNS(=O)(=O)Cc1ccc2[nH]cc(CCN(C)C)c2c1`: “inactive”.
For `CCCCOc1ccc(CC(=O)NO)cc1`, the Potency entry is “inactive”.
For `O=c1oc2c(O)c(O)cc3c(=O)oc4c(O)c(O)cc1c4c23`, the Potency was 10 µM (active).
Still for that read-out and setting: with `O=C(O)c1cccnc1` the entry was “inactive”.
Same read-out and setting: with `CC1=CC(=O)c2ccccc2C1=O` the entry was “inactive”; with `O=S(=O)(O)CCS`, “inactive”.
Same read-out and setting: next, `NC(=O)N1c2ccccc2CC(=O)c2ccccc21`: “inactive”; `COc1ccc2c(c1)c(CC(=O)OCC(=O)O)c(C)n2C(=O)c1ccc(Cl)cc1`: “inactive”.
On to `CN(C)CCc1c[nH]c2ccc(CS(=O)(=O)N3CCCC3)cc12`, for which the Potency entry was “inactive”.
In the case of `Oc1c(Cl)cc(Cl)c2cccnc12`, the Potency result is “inactive”.
Still for that read-out and setting: next, `COC(=O)Nc1nc2ccc(C(=O)c3ccccc3)cc2[nH]1`: “inactive”; `Nc1nc(=S)c2[nH]cnc2[nH]1`: 5.01 µM (active).
The same measure, in the same setting: with `OC(Cn1cncn1)(Cn1cncn1)c1ccc(F)cc1F` the entry was “inactive”; with `C1CCC(C(CC2CCCCN2)C2CCCCC2)CC1` (stereo unspecified), “inactive”.
The same measure, in the same setting: next, `N=C(N)c1ccc(OCCCCCOc2ccc(C(=N)N)cc2)cc1`: “inactive”.
As for `Nc1ccc(S(=O)(=O)Nc2ccccn2)cc1`, the Potency entry was “inactive”.
On the same count and under the same terms, with `CN1CCCC(n2nc(Cc3ccc(Cl)cc3)c3ccccc3c2=O)CC1` (stereo unspecified) the entry was “inactive”.

Another experiment deals with Pyruvate kinase (Leishmania mexicana) (UniProt Q27686). The experiment in a line: qHTS Validation Assay for Inhibitors of Leishmania Mexicana Pyruvate Kinase (AID 945). As to conditions: purified L. mexicana pyruvate kinase, enzyme activity, E451W mutant enzyme; series mostly up to 57.5 µM. The method in brief: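 An endpoint luciferase assay: 0.2 nM LmPYK E451W turns over 0.5 mM PEP with 0.1 mM ADP for 1 h at room temperature, pH 7.2, before PKLight addition. Values are normalized to DMSO-only wells.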
Pyruvate kinase (Leishmania mexicana), sequence (Q27686 2-499 E452W): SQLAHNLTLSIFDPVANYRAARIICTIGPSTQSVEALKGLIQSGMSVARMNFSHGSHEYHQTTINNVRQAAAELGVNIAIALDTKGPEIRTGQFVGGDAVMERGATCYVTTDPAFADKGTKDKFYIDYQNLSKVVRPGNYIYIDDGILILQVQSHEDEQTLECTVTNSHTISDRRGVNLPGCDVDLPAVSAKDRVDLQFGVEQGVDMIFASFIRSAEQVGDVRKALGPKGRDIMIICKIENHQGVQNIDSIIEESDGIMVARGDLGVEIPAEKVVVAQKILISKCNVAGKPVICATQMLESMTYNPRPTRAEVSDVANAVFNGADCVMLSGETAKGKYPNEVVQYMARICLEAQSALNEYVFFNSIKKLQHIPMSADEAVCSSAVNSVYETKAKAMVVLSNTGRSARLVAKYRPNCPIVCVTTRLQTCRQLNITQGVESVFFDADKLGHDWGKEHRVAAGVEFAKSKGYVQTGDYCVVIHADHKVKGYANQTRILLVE
Background: qHTS replaces the single test concentration by a dilution series.
On to `NC(=O)c1cccc(N)c1`, for which the compound was called inactive.
In the case of `OCc1ccc(-c2nn(Cc3ccccc3)c3ccccc23)o1`, the outcome was inactive.
Same read-out and setting: next, `CC(C)(C)NC(=O)[C@H]1CC[C@H]2[C@@H]3CC[C@H]4NC(=O)C=C[C@]4(C)[C@H]3CC[C@]12C`: “inactive”; `Cc1ccc(S(=O)(=O)N[C@@H](Cc2ccccc2)C(=O)CCl)cc1`: “inactive”.
The same measure, in the same setting: next, `COc1cc2ncnc(Nc3cccc(Cl)c3)c2cc1OC`: “inactive”.

A further experiment deals with Pyruvate kinase PKM (Homo sapiens) (UniProt P14618). The experiment in a line: qHTS Assay for Activators of Human Muscle Pyruvate Kinase (AID 954; active = well fitted curve in the direction sought with a large enough effect, not every such curve was filed as active). As to conditions: purified human muscle pyruvate kinase, luciferase-coupled luminescence, 1 h; series mostly up to 57.5 µM. In outline:
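A coupled luminescent readout tracked ATP made from ADP by purified PKM2. Final conditions included 0.1 nM enzyme, PEP and ADP at 0.5 and 0.1 mM, pH 7.2 imidazole buffer with BSA, and a one-hour room-temperature reaction.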
As to `NC(=O)c1cccc(N)c1`, the compound was classed as inactive.
As to `OCc1ccc(-c2nn(Cc3ccccc3)c3ccccc23)o1`, the result was inactive.
On the same count and under the same terms, next, `CC(C)(C)NC(=O)[C@H]1CC[C@H]2[C@@H]3CC[C@H]4NC(=O)C=C[C@]4(C)[C@H]3CC[C@]12C`: “inactive”; `Cc1ccc(S(=O)(=O)N[C@@H](Cc2ccccc2)C(=O)CCl)cc1`: “inactive”; `COc1cc2ncnc(Nc3cccc(Cl)c3)c2cc1OC`: “inactive”.
Take `N[C@@H](Cc1ccc(O)c(O)c1)C(=O)O`: the outcome was inactive.
